Screens (PubChem BioAssay)
FBPA Giardia inh – blocks Giardia fructose-bisphosphate aldolase activity; 290,000 tested, 0.71% active; purified Giardia FBPA; Potency, µM (top dose mostly 59.6 µM), usual class: inhibitors; A8B2U2; also: nearly all actives have a fitted effect of over 55% in size
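40 nM FBPA preincubated 10 min at RT with compound (up to 57.5 uM final), then substrate plus GAPDH/TPI/NAD/arsenate coupling and diaphorase/resazurin added. Fluorescence read after 20 min at RT, 525/598 nm.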
AmpC detergent – blocks E. coli AmpC beta-lactamase in detergent assay; P00811; AmpC hydrolysis of nitrocefin, absorbance 480 nm, 0.01% Triton; Potency, µM (series often up to 114 µM), usual class: inhibitors; 370,000 tested, 0.041% active; AID 485294; also: nearly all actives have a fitted effect of over 25% in size
Target sequence (P00811 whole entry, looked up): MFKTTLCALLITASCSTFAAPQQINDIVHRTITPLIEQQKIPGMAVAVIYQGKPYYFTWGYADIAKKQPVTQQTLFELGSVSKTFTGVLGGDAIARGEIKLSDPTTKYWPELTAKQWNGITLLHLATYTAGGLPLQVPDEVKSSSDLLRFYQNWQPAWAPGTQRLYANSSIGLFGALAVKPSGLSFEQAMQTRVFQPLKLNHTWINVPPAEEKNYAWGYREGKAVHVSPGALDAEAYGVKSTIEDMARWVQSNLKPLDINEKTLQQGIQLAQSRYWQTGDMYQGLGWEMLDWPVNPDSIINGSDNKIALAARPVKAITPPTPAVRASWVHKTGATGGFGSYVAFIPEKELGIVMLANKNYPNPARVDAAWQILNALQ
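20 mM phosphate pH 7.0 + 0.01% (detergent screen) or 0.0001% Triton X-100; 5.3 nM AmpC reagent; cpd preinc 15 min RT; nitrocefin (800 uM stock) to start; A480 q20 s × 4 min; Activity was normalised to no-enzyme and no-compound control wells.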
Sm TGR block – inhibitors of Schistosoma mansoni thioredoxin glutathione reductase. purified TGR, DTNB reduction, TNB absorbance 405 nm. Potency, µM (titrated, usually from 114 µM), most hits filed as inhibitors. 360,000 tested, 3% active. AID 485364; also: nearly all actives have a fitted effect of over 60% in size
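Kinetic colorimetric format: TGR-catalysed, NADPH-driven DTNB reduction monitored via TNB absorbance. Enzyme dispensed at 20 nM; compound exposure 15 min at room temperature before reaction start.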
AmpC inh no detg – inhibitors of E. coli AmpC beta-lactamase without detergent; P00811; AmpC nitrocefin hydrolysis, absorbance 480 nm, 0.0001% Triton; Potency, µM (highest dose often 57.1 µM), usual class: inhibitors; 330,000 tested, 0.52% active; AID 485341; also: nearly all actives have a fitted effect of over 20% in size
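20 mM phosphate pH 7.0 + 0.01% (detergent screen) or 0.0001% Triton X-100; 5.3 nM AmpC reagent; cpd preinc 15 min RT; nitrocefin (800 uM stock) to start; A480 q20 s × 4 min; Activity was normalised to no-enzyme and no-compound control wells.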
A number is an active result; i = inactive; ? = inconclusive; nt = not tested or not shown; [ ] = dose if it differs, or a comment. The list is not random: actives were taken first. Their share in the collection is about 3.6%. Calls follow the shape of the dose curve; as a rule, active = well fitted curve in the direction sought with a large enough effect; inconclusive = small, poorly fitted or top-dose-only effect, or another doubt; inactive = no such curve, though single readings can be large; an effect the other way counts as inactive or inconclusive.

SMILES | FBPA Giardia inh | AmpC detergent | Sm TGR block | AmpC inh no detg
O=C(O)CCc1ccc(-c2ccccc2)n1NC(=O)c1ccco1 | i | i | ? | i
Nc1nc(Nc2cccc(F)c2)nc(NCc2ccco2)c1[N+](=O)[O-] | i | i | i | i
Cc1cc(Cl)ccc1OC(C)C(=O)N1CCCN(C(=O)C(C)Oc2ccc(Cl)cc2C)CC1 (stereo not given) | i | i | i | i
Cc1cc(=O)oc2ccc(OCC(=O)N(Cc3ccc(F)cc3)Cc3ccco3)cc12 | i | i | 17.8µM | i
CCN1C(=O)C(=C/C=C/c2ccco2)C(=O)N(CC)C1=S | i | i | 8.9µM | i
Nc1ccc(N)c(C(=O)O)c1 | ? | i | 18µM | i
Cc1ccc2ccc(S(=O)(=O)NCc3ccco3)cc2c1 | i | i | 12.6µM | i
C/C(=N\NC(=O)OC(C)(C)C)c1ccccc1Br | i | i | i | i
CC(=O)Nc1ccc(S(=O)(=O)N(Cc2ccco2)CC2CCCO2)cc1 (stereo not given) | i | ? | 25µM | i
COc1cccc(C(=O)C2CCCN(C(=O)c3cccc(C#CC(C)(C)O)c3)C2)c1 (stereo not given) | i | i | nt | i
Cc1sc(NC(=O)c2ccccc2)c(C#N)c1-c1ccccc1 | i | i | i | 25.1µM
CCOc1ccc(N2C(=O)CC(N(Cc3ccco3)C(=O)CC)C2=O)cc1 (stereo not given) | i | i | nt | i
COCCn1c(=NC(=O)CCS(=O)(=O)c2ccccc2)sc2cc(C)ccc21 | nt | i | 35µM | i
COc1ccc2[nH]c(C)c(CCN(Cc3cccs3)C(=S)Nc3cccc(F)c3)c2c1 | ? | i | ? | 44.7µM
Cc1ccc(NC(=O)CC(=O)Nc2ccc(C)cc2C)c(C)c1 | i | i | i | i
CC(C)Nc1nc(Cl)nc(N(C#N)CN2C(=O)c3ccccc3S2(=O)=O)n1 | i | i | 20µM | i
COc1ccccc1NS(=O)(=O)c1cc(N)ccc1N1CCCCC1 | i | i | nt | i
O=C(Nc1cccc2nsnc12)c1ccc(-c2ccc(Br)cc2)o1 | ? | i | 35.5µM | i
CN(C(=O)CSc1nc2ccccc2n1CC(=O)NCc1ccc(F)cc1)c1ccc(F)cc1 | nt | i | i | nt
O=[N+]([O-])c1cc(CN2CCOCC2)c2cccnc2c1O | i | ? | 35µM | i
Cc1cccc(N2C(=O)CC(N3CCC(c4nc5ccccc5[nH]4)CC3)C2=O)c1 (stereo not given) | i | i | 35µM | i
Cc1ccc(S(=O)(=O)n2nc(OC(=O)c3c(F)cccc3Cl)cc2N)cc1 | i | i | i | i
Cc1ccc2c(c1)c(=O)c1c3n2CCN(CC#N)C3CC1 (stereo not given) | i | i | i | i
CCCNC(=S)N1CCC(C(=O)c2ccc(Cl)cc2)CC1 | i | i | 89µM | i
CCOC(=O)N1CCN(C(=O)Nc2sc3nc4n(c(=O)c3c2C)CCC(C)CC4)CC1 (stereo not given) | i | i | 2.8µM | i
SMILES | FBPA Giardia inh | AmpC detergent | Sm TGR block | AmpC inh no detg
CC(OC(=O)c1ccc(NS(=O)(=O)c2ccc3[nH]c(=O)[nH]c3c2)cc1)C(=O)Nc1ccc(Cl)cc1 (stereo not given) | i | i | i | i
COc1ccccc1CCNC(=O)C(=O)Nc1cc2c3c(c1)CC(=O)N3CCC2 | nt | i | i | i
NC(=O)c1nsc(C(=O)N(c2ccc(F)cc2)C(C(=O)NCC2CCCO2)c2c[nH]c3ccccc23)c1N (stereo not given) | i | i | 25µM | i
CC(=O)Nc1ccc(-n2c(CCC(=O)O)ccc2-c2ccc(C)cc2)cc1 | nt | i | 14.1µM | nt
CCOC(=O)N/N=C\C=C\c1ccco1 | i | ? | 22.4µM | i
CC(C)c1ccc(/C=C(\c2nc3ccccc3[nH]2)S(=O)(=O)c2ccccc2)cc1 | i | ? | i | i
O=C(NC(=S)Nc1ccc(F)c(Cl)c1)C1CC1 | nt | i | 16µM | i
Cc1ccc(S(=O)(=O)c2nc(-c3ccco3)oc2SCC(N)=O)cc1 | i | i | 39.8µM | i
COC(=O)c1cccc(Nc2c(-c3ccc(O)c(OC)c3)nc3nc[nH]n23)c1 | nt | i | 40µM | nt
COC(=O)c1c(C)oc2c1cc(NS(=O)(=O)c1ccc(C(=O)O)cc1)c1ccccc12 | ? | i | 50.1µM | i
S=C(NCc1ccccc1)NCc1ccco1 | i | ? | ? | i
CCc1ccc(S(=O)(=O)c2cn(Cc3ccccc3)c3cc(F)c(F)cc3c2=O)cc1 | nt | i | i | nt
O=C(O)c1ccc(N/N=C2/CCCc3ccccc32)cc1 | i | i | i | i
N#C/C(=C\c1c(Cl)cccc1Cl)c1nc2ccccc2[nH]1 | i | i | i | 11.2µM
Cc1cc(NS(=O)(=O)c2ccc(NC(=O)/C=C/c3ccccc3)cc2)nc(C)n1 | nt | nt | nt | i
CCCCCC(=O)Cc1cc(O)cc2c1C(=O)Oc1cc(O)c(C(=O)O)c(CCCCC)c1O2 | ? | i | 35.5µM | i
Cc1ccc(-c2nc(CS(=O)CC(=O)NC3CC3)c(C)o2)cc1 (stereo not given) | nt | i | ? | i
O=C(Cn1cc(C(=O)c2ccco2)c2ccccc21)Nc1ccccc1F | i | i | i | 28.2µM
Cc1cccc(N2C(=O)CC(N3CCN(Cc4ccc(Cl)cc4)CC3)C2=O)c1 (stereo not given) | i | i | 45µM | i
Cc1ccc(CNC(=O)c2ccc(CSCc3ccc(C)cc3)o2)cc1 | nt | i | ? | nt
O=C(CCS(=O)(=O)c1ccccc1)N(CCCN1CCOCC1)c1nc2c(F)cccc2s1 | nt | i | 11µM | i
CNC(=O)c1cnc2sc(N3CCC(C)CC3)nn2c1=O | nt | i | i | nt
Oc1ccc(COC2CCCC2)c2cccnc12 | nt | ? | 17.8µM | i
COc1ccc(/C=N/NC(=S)Nc2ccccc2)cc1COc1ccccc1F | i | i | i | 14.1µM
COC(=O)N/N=C(\C)c1ccco1 | i | i | i | i
SMILES | FBPA Giardia inh | AmpC detergent | Sm TGR block | AmpC inh no detg
COc1ccc(NC2CC(=O)N(c3ccccc3)C2=O)cc1 (stereo not given) | ? | i | ? | i
CC(=O)NNc1nc(-c2ccc(NC(C)=O)cc2)cs1 | i | i | 39.8µM | i
COc1ccc(-c2nc(CS(=O)CC(=O)NC3CCCCCC3)c(C)o2)cc1 (stereo not given) | i | ? | 40µM | i
Cc1ccc(C)c2[nH]c(=O)c(C(c3nnnn3CCc3ccccc3)N3CCOCC3)cc12 (stereo not given) | i | i | i | i
Cc1ccc(NC(=S)NC(=O)C2CC2)cc1Cl | nt | i | ? | i
Cc1cccc(-c2nn(C(=S)Nc3ccccc3)cc2-c2ccnc3ccccc23)n1 | i | nt | nt | nt
CC(=O)c1cc(-c2ccccc2)n(CC(=O)Nc2cccc(C)c2)c1C | i | ? | i | 14.1µM
